For assay [1], the target named is Lysosomal acid glucosylceramidase (Homo sapiens) (UniProt P04062). Description: Glucocerebrosidase-p2 (AID 348; in the data active = potency below about 10 µM; also: potency is read from the fitted curve at half-maximal effect). The following applies: purified GBA, blue fluorogenic substrate, 40 min. The method in brief: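 Normal human glucocerebrosidase (0.2 nM) with blue fluorogenic substrate (80 uM final) in citrate/phosphate pH 5.9 with 10mM sodium taurocholate, 0.01% tween-20; 40 min RT, NaOH/glycine stop; fluorescence Ex 365/Em 440; AC50 from a titration from 0.6 nM upwards.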
Chain of Lysosomal acid glucosylceramidase (Homo sapiens) (P04062 whole entry, looked up): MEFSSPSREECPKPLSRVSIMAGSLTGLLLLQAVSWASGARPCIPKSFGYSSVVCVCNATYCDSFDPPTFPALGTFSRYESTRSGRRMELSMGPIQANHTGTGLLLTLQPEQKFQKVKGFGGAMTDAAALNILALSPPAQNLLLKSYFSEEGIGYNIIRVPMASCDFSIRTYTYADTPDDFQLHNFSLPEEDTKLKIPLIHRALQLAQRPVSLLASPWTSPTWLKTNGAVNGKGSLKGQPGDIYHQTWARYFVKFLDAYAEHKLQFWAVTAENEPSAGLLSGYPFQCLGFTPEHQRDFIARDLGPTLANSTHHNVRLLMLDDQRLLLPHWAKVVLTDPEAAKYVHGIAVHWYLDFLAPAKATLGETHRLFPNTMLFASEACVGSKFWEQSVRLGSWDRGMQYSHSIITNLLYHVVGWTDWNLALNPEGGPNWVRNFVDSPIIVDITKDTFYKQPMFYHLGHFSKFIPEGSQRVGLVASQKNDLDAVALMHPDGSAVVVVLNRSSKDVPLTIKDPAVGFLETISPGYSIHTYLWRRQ

The nature of assay [2]: AP1 Signaling Pathway (AID 357; active = well fitted curve in either direction with a large enough effect, not every such curve was filed as active; also: % is scaled to controls: 0 for no effect and ±100 for the full control effect). The following applies: ME-180 AP-1-bla reporter, EGF-induced, beta-lactamase ratio, 5 h; at 7.69 µM (top of the series) unless noted. The essentials:
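AP-1-bla ME-180 cells with beta-lactamase reporter under AP-1 response element, stimulated with EC50 EGF; compounds titrated, 5 hours at 37 degrees Celsius. CCF4 read at 460/530 nm ratio; positive and negative modulators judged by AC50.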

Assay [3] addresses Cytochrome P450 1A2 (Homo sapiens) (UniProt P05177). In words: p450-cyp1a2 (AID 410; calls by dose curve; also: potency is read from the fitted curve at half-maximal effect). The following applies: recombinant CYP1A2, luciferin-ME demethylation, luminescence; series mostly up to 57 µM. The essentials:
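20nM CYP1A2, 100uM Luciferin-ME (=Km), 100mM KPO4; cpd 10 min RT; +NADPH regen, 60 min RT; stop/detect 20 min; luminescence. Normalized to furafylline 57 uM = full inhibition.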

The nature of assay [4]: NFAT Signaling Pathway (AID 444; active = well fitted curve in either direction with a large enough effect, not every such curve was filed as active;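 also: carbachol stimulus at about its EC50 of 1 µM final; % is scaled to controls: 0 for no effect and ±100 for the full control effect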). The following applies: Jurkat NFAT-bla M1, carbachol, beta-lactamase ratio, 5 h; at 7.69 µM (top of the series) unless noted. The method in brief: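 Jurkat cells carrying an NFAT-driven β-lactamase reporter and co-transfected muscarinic M1 receptor were treated with compound plus carbachol (1 uM final, an EC50 level) for 5 h at 37 °C. CCF4 loading followed for 1 h at RT; 460/530 nm ratio gave %activity.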

Assay [5] can be described thus: Stat Signaling Pathway (AID 446; active = well fitted curve in either direction with a large enough effect, not every such curve was filed as active;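 also: ME-180 cervical cancer cells given 40 pM IL-6 alongside compound; SIE-controlled beta-lactamase reporter measured as 460/530 nm FRET emission ratio; % is scaled to controls: 0 for no effect and ±100 for the full control effect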). The following applies: ME-180 (cervical carcinoma) SIE beta-lactamase reporter, IL-6 stimulated, 5 h; at 7.69 µM (top of the series) unless noted. The essentials:
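Emission at 460 and 530 nm (excitation 405 nm) reports SIE-controlled beta-lactamase in ME-180 cells. Cells received compound with 40 pM IL-6 for 5 hrs at 37 C; data scaled between 300 pM IL-6 and 125 nM JAK-inhibitor controls.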

The target in assay [6] is Glucocorticoid receptor (Homo sapiens) (UniProt P04150). In words: GR-GFP Redistribution (AID 450;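 active = compounds whose dose series gives a full or clear partial fitted curve of increased nuclear translocation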; also: potency is read from the fitted curve at half-maximal effect). The following applies: U2OS GR-GFP nuclear translocation, laser cytometry, 2 h.
Chain of Glucocorticoid receptor (Homo sapiens) (P04150 whole entry, looked up, the tested form may be a part): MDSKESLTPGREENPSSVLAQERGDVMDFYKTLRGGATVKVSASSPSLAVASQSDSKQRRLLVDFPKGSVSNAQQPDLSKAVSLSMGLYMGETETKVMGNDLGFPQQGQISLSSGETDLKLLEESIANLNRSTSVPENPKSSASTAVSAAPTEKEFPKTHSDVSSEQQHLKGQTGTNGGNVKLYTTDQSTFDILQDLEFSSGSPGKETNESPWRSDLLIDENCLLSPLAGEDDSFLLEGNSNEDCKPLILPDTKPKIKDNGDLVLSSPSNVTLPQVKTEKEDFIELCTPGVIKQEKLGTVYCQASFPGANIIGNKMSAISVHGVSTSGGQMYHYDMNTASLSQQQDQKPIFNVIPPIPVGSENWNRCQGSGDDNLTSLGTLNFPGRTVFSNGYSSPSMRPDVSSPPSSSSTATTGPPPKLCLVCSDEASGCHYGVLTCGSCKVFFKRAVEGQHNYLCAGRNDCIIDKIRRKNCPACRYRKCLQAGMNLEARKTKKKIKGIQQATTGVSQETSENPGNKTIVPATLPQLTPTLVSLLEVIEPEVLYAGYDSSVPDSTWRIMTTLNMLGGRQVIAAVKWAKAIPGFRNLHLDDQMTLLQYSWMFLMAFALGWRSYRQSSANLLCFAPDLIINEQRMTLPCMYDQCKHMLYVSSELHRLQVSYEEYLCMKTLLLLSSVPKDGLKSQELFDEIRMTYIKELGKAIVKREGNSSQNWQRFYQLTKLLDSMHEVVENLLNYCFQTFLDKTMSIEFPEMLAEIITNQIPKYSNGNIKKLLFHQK
The target is the same in assay [7]. Description: GR-EFC Redistribution (AID 451; calls by dose curve; also: potency is read from the fitted curve at half-maximal effect). The following applies: CHO-K1 GR-EFC translocation, beta-gal luminescence, 2 h. The essentials: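 CHO-K1 cells stably expressing nuclear-localized β-gal enzyme acceptor and GR fused C-terminally to the enzyme donor fragment; ligand-driven nuclear translocation restores β-gal by complementation. Compounds titrated up to 46 uM final, 2 h at 37 °C; luminescence read.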

In assay [8] the target is Mitogen-activated protein kinase 10 (Mus musculus) (UniProt Q61831). In words: JNK3 AlphaScreen Assay (AID 530; active = well fitted curve in either direction with a large enough effect, not every such curve was filed as active;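 also: kinase came from lysate of stimulated human HepG2 cells; % is scaled to controls: 0 for no effect and ±100 for the full control effect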). The following applies: JNK3 lysate, c-Jun phosphorylation; series mostly up to 57.1 µM. The essentials: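 Biotinylated GST-cJun(1-79) served as substrate for JNK3 in HepG2 lysates stimulated with IL-1beta and TNF-alpha. ATP was 10 uM final, pH 7.6. Ser73 phosphorylation was quantified by AlphaScreen (680 nm excitation).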
(Bead proximity is the source of the signal in Alpha formats.)

Assay [9] deals with 3',5'-cyclic-AMP phosphodiesterase 4B (Homo sapiens) (UniProt Q07343). In words: qHTS Assay for Inhibitors of PDE-IV (AID 607; active = well fitted activation curve with a large enough effect in the main read-out, with a control signal flat, not every such curve was filed as active; also: % of control where 0% means no effect). The following applies: HEK293 ACTOne CNG channel cells, membrane potential fluorescence; series mostly up to 22.9 µM. The method in brief: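 The readout is membrane depolarisation from a cAMP-sensing CNG channel, detected with a potential dye at ex 535/em 590. Cells were HEK293-derived (endogenous PDE-IV) at 1000 cells/well, titrated up to 22.9 uM final.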
Chain of 3',5'-cyclic-AMP phosphodiesterase 4B (Homo sapiens) (Q07343 whole entry, looked up): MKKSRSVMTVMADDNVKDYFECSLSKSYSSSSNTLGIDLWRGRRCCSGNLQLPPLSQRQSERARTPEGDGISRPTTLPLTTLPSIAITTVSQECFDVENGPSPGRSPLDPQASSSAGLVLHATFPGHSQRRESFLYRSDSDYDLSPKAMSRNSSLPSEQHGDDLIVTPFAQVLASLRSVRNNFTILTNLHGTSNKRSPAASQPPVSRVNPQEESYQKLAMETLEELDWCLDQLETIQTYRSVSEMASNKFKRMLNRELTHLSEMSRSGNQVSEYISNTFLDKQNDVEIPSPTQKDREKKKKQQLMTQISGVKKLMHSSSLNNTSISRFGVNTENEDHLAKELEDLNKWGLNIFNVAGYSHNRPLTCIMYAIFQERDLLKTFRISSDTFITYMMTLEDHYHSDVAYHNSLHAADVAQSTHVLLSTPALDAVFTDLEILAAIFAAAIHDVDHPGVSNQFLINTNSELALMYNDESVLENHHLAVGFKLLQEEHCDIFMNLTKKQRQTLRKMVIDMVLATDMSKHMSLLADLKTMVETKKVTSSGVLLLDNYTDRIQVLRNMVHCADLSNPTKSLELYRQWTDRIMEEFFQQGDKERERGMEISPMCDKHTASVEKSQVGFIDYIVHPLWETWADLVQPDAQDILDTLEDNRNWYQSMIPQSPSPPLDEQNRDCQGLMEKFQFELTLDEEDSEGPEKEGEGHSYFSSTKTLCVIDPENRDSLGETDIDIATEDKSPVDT
For orientation: qHTS replaces the single test concentration by a dilution series.

Assay [10] has as its target Cytochrome P450 3A4 (Homo sapiens) (UniProt P08684). In words: qHTS Assay for Activators of Cytochrome P450 3A4 (AID 885). Also: nearly all actives have a fitted effect of over 65% in size. The following applies: recombinant CYP3A4, Luciferin-PPXE luminescence, 60 min; series mostly up to 57.1 µM. The essentials: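 Activators are scored by enhanced luminescence from CYP3A4 conversion of luciferin-PPXE (25uM, equal to KM) to luciferin, after 60 min at RT with an NADPH-regenerating system.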

The target in assay [11] is Dual specificity protein kinase CLK4 (Homo sapiens) (UniProt Q9HAZ1). Description: qHTS Assay for Inhibitors of CDC-like Kinase 4 (ADP-FP Assay) (AID 1795).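 Also: recombinant human CLK4 phosphorylating RS repeat peptide at 1 µM ATP; % is scaled to controls: 0 for no effect and ±100 for the full control effect; nearly all actives have a fitted effect of over 60% in size.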 The following applies: Transcreener ADP fluorescence polarization; series mostly up to 50 µM. The essentials: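 FP readout: Orange Transcreener ADP2 tracer (4 nM) plus ADP antibody, read after 30 min at room temperature. Kinase step: 6.25 nM Clk4, 100 uM RS peptide, 1 uM ATP, pH 7.5, 1 h.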
Chain of Dual specificity protein kinase CLK4 (Homo sapiens) (Q9HAZ1 whole entry, looked up): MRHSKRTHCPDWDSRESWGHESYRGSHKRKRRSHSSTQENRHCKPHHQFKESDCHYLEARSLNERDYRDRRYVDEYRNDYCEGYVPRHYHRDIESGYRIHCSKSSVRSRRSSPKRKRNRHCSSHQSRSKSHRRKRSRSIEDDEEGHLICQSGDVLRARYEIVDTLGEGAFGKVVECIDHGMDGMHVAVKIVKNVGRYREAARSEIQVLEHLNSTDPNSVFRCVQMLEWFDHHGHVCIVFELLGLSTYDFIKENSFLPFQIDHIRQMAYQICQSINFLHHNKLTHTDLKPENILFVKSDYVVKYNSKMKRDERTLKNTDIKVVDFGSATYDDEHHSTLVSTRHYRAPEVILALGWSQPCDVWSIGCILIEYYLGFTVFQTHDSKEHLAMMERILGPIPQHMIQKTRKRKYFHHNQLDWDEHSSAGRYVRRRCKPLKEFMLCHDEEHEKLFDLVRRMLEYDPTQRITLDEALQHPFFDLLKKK

The target of assay [12] is Ubiquitin carboxyl-terminal hydrolase 1 (Homo sapiens) (UniProt O94782). In words: Inhibitors of USP1/UAF1: Pilot qHTS (AID 504865).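 Also: rhodamine fluorescence freed from ubiquitin-rhodamine substrate followed over time; top concentration of the series differs between compounds; % is scaled to controls: 0 for no effect and ±100 for the full control effect; nearly all actives have a fitted effect of over 35% in size.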 The following applies: purified USP1/UAF1, Ub-rhodamine cleavage fluorescence; series mostly up to 54.9 µM. The essentials: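 1nM USP1/UAF1 + cpd, 15 min RT; start w/ Ub-Rho 150nM final; kinetic FL 480/540 nm, 6 reads q60 s. Buffer 50mM HEPES pH 7.8, 0.5mM EDTA, 1mM TCEP, 0.01% Tween-20, 0.1 mg/ml BSA.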
Chain of Ubiquitin carboxyl-terminal hydrolase 1 (Homo sapiens) (O94782 whole entry, looked up): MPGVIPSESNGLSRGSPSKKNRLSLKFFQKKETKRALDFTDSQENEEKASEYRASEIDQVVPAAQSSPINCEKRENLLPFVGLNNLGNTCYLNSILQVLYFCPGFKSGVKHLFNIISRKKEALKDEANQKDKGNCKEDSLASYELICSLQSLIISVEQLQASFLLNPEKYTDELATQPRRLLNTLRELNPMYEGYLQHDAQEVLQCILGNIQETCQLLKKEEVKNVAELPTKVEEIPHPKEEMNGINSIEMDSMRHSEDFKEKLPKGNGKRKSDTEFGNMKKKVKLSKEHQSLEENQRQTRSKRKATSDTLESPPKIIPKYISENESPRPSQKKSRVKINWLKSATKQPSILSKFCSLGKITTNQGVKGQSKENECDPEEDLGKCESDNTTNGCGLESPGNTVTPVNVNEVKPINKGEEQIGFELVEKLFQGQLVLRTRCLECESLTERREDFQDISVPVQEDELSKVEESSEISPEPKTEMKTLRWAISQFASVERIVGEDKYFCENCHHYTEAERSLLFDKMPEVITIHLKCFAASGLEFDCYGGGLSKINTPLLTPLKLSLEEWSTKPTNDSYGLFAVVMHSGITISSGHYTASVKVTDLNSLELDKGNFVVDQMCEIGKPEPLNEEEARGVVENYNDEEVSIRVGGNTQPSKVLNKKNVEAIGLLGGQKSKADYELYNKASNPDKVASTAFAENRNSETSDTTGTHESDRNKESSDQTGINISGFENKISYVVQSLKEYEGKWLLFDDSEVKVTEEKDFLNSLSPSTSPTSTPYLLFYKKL

A short description of assay [13]: Primary qHTS for small molecule stabilizers of the endoplasmic reticulum resident proteome: Secreted ER Calcium Modulated Protein (SERCaMP) assay (AID 1508630). Also: % is scaled to controls: 0 for no effect and ±100 for the full control effect. The following applies: SH-SY5Y GLuc-SERCaMP (Gaussia luciferase released on ER calcium loss) secretion, thapsigargin, luminescence; series mostly up to 38.4 µM. The method in brief:
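The SH-SY5Y reporter protocol was run at 3 concentrations up to 38.3 uM (primary) or 11 concentrations (follow-up): 16 h compound, 100 nM thapsigargin for 4 h, then extracellular luciferase luminescence.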

In assay [14] the target is Cytochrome P450 3A4 (Homo sapiens) (UniProt P08684). In words: qHTS Assay for Inhibitors and Substrates of Cytochrome P450 3A4 (AID 884). Also: potency is read from the fitted curve at half-maximal effect; nearly all actives have a fitted effect of over 50% in size. The following applies: recombinant CYP3A4, Luciferin-PPXE luminescence; series mostly up to 57.1 µM. The essentials: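 Luminescent readout of luciferin produced by CYP3A4 (20 nM) dealkylation of Luciferin-PPXE, 25 uM (its KM). NADPH-driven reaction ran 60 min at RT after 10 min compound preincubation; data scaled to 57 uM ketoconazole as 100% inhibition.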
Chain of Cytochrome P450 3A4 (Homo sapiens) (P08684 whole entry, looked up): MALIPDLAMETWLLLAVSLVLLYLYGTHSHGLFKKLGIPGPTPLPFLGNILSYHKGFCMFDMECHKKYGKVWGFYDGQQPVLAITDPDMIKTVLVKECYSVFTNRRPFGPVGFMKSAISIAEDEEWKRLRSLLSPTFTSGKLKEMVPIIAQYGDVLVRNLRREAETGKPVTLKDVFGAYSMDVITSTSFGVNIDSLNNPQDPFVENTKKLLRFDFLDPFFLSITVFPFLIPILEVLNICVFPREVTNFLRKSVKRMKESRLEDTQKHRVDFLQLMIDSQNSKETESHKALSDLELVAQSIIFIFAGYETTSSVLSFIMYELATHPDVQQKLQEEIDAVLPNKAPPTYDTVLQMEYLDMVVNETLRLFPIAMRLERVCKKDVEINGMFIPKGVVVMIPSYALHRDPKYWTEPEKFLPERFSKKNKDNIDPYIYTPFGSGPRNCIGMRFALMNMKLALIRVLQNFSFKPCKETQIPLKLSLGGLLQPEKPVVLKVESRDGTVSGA

Here are results for six molecules from PubChem BioAssay (NCATS).

SMILES strings stand for the structures. Unmarked numbers belong to inactive results. Records with an inconclusive call do not appear. Activity calls are given as the source filed them. Unless noted, calls follow the shape of the dose curve; as a rule, active = well fitted curve in the direction sought with a large enough effect; inconclusive = small, poorly fitted or top-dose-only effect, or another doubt; inactive = no such curve, though single readings can be large; an effect the other way counts as inactive or inconclusive.

Chain of Cytochrome P450 1A2 (Homo sapiens) (P05177 whole entry, looked up): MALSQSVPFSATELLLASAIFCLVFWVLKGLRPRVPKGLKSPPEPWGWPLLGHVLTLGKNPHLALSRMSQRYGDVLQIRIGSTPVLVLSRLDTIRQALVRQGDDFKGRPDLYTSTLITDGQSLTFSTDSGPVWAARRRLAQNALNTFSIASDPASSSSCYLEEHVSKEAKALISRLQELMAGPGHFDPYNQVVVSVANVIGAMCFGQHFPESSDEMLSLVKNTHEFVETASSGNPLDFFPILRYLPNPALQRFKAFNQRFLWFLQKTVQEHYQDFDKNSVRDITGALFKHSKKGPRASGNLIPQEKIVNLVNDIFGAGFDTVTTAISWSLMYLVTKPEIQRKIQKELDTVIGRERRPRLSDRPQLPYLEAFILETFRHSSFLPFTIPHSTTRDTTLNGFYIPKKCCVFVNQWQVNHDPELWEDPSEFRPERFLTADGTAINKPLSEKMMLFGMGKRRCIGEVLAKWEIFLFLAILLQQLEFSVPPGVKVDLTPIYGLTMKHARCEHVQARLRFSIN

Consider `CN(C)C(=O)c1ccc(-c2nccc(-n3ccnc3)n2)cc1`, for which the Potency in [1] was more than 11.4 µM; in assay [3] it was 15.8 µM (active); in assay [6], more than 46 µM; in assay [7], more than 46 µM. In addition, the activity change, negative = inhibition in assay [2] was 4.46%; in [4], 5.95%. The activity, negative = inhibition in assay [5] was 8.25%. The Potency entry in assay [8], in [9], in assay [10], in assay [11] and in assay [12] was “inactive” throughout. Besides, in [13], the result was inactive.

As for `COc1ccc2[nH]cc(CCNc3ncncc3-c3cccnc3)c2c1`, the Potency in assay [1] was more than 11.4 µM; in assay [3], 0.316 µM (active); in [6] it was more than 46 µM; in [7], more than 46 µM; in [14], 0.794 µM (active). The activity change, negative = inhibition is 9.96% in assay [2] and 3.23% in assay [4]. Also, the activity, negative = inhibition in [5] was 2.25%. Further, the Potency entry in [8], in assay [9], in assay [10], in assay [11] and in [12] was “inactive” throughout. In addition, the outcome in assay [13] was inactive.

Turning to `COc1ccccc1-c1cc(Nc2ccn[nH]2)ncn1`, the Potency was more than 11.4 µM in [1]; 0.631 µM (active) in assay [3]; more than 46 µM in assay [6]; more than 46 µM in [7]; 3.98 µM (active) in assay [14]. Also, the activity change, negative = inhibition is -9.99% in [2] and 2.51% in assay [4]. The activity, negative = inhibition in assay [5] is 6.94%. For the same molecule, the Potency result in assay [8], in assay [10], in assay [11] and in assay [12] was “inactive” in each case. Also, the outcome in [13] was inactive.

Take `COc1ccccc1-c1nc(NCCN2CCOCC2)c2ccccc2n1`: the Potency is more than 11.4 µM in [1], 7.94 µM (active) in [3], more than 46 µM in assay [6] and more than 46 µM in assay [7]. Also, the activity change, negative = inhibition in [2] was 7.09%; in assay [4], -28.2%. The activity, negative = inhibition in assay [5] was 29.7%. Moreover, the Potency entry in assay [8], in [9], in assay [10], in assay [11] and in [12] was “inactive” each time. In addition, in assay [13], the outcome was inactive.

`CN(C)C(=O)c1ccc(-c2cncnc2-n2ccnc2)cc1`: the Potency in assay [1] is more than 11.4 µM; in assay [3], 20 µM (active); in [6], more than 46 µM; in [7], more than 46 µM. For the same molecule, the activity change, negative = inhibition in [2] is -3.64%; in [4], 13%. For the same molecule, in [5], the activity, negative = inhibition was 3.39%. The Potency result in assay [8], in assay [9], in assay [10], in [11] and in [12] was “inactive” in each case. The outcome in [13] was inactive.

As for `Cc1cnc(CNc2ccnc(-c3cccc(NS(C)(=O)=O)c3)n2)cn1`, the Potency in assay [1] was more than 11.4 µM; in assay [3], 20 µM (active); in assay [6] it was more than 46 µM; in [7], more than 46 µM. The results for the activity change, negative = inhibition in [2] and in [4] were -6.82% and 13.5%, respectively. The activity, negative = inhibition in assay [5] was 4.11%. In addition, the Potency result in assay [8], in assay [9], in [10], in assay [11] and in assay [12] was “inactive” throughout. Also, the result in assay [13] was inactive.
